Records with an inconclusive call do not appear. Calls of active or inactive are those of the source. Unless noted, calls follow the shape of the dose curve; as a rule, active = well fitted curve in the direction sought with a large enough effect; inconclusive = small, poorly fitted or top-dose-only effect, or another doubt; inactive = no such curve, though single readings can be large; an effect the other way counts as inactive or inconclusive.
Columns and labels:
[1] = target: Lysosomal acid glucosylceramidase (Homo sapiens) (UniProt P04062); assay: Glucocerebrosidase-p2 (AID 348; in the data active = potency below about 10 µM; also: potency is read from the fitted curve at half-maximal effect); details: purified GBA, blue fluorogenic substrate, 40 min
Outline: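 Compounds titrated from 0.6 nM upwards against 0.2 nM enzyme in pH 5.9 citric acid/KH2PO4, taurocholate, tween-20; blue fluorogenic substrate 80 uM, 40 min room temperature, stopped and read Ex 365/Em 440 for AC50.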

[2] = AP1 Signaling Pathway (AID 357; active = well fitted curve in either direction with a large enough effect, not every such curve was filed as active; also: % is scaled to controls: 0 for no effect and ±100 for the full control effect); details: ME-180 AP-1-bla reporter, EGF-induced, beta-lactamase ratio, 5 h; at 7.69 µM (top of the series) unless noted
Outline: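 AP-1-bla ME-180 cells with beta-lactamase reporter under AP-1 response element, stimulated with EC50 EGF; compounds titrated, 5 hours at 37 degrees Celsius. CCF4 read at 460/530 nm ratio; positive and negative modulators judged by AC50.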

[3] = Stat Signaling Pathway (AID 446; active = well fitted curve in either direction with a large enough effect, not every such curve was filed as active;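 also: ME-180 cervical cancer cells given 40 pM IL-6 alongside compound; SIE-controlled beta-lactamase reporter measured as 460/530 nm FRET emission ratio; % is scaled to controls: 0 for no effect and ±100 for the full control effect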); details: ME-180 SIE beta-lactamase reporter, IL-6 stimulated, 5 h; at 7.69 µM (top of the series) unless noted
Outline: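 Screening format detects activators and inhibitors alike: ME-180 SIE-bla cells stimulated at 40 pM IL-6 for 5 hrs with compound, then dual-emission beta-lactamase read at 405 nm excitation.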

[4] = target: Glucocorticoid receptor (Homo sapiens) (UniProt P04150); assay: GR-GFP Redistribution (AID 450;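 active = compounds whose dose series gives a full or clear partial fitted curve of increased nuclear translocation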; also: potency is read from the fitted curve at half-maximal effect); details: U2OS GR-GFP nuclear translocation, laser cytometry, 2 h
[5] = target: Glucocorticoid receptor (Homo sapiens) (UniProt P04150); assay: GR-EFC Redistribution (AID 451; calls by dose curve; also: potency is read from the fitted curve at half-maximal effect); details: CHO-K1 GR-EFC translocation, beta-gal luminescence, 2 h
Outline: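 CHO-K1 cells stably expressing nuclear-localized β-gal enzyme acceptor and GR fused C-terminally to the enzyme donor fragment; ligand-driven nuclear translocation restores β-gal by complementation. Compounds titrated up to 46 uM final, 2 h at 37 °C; luminescence read.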

[6] = target: Mitogen-activated protein kinase 10 (Mus musculus) (UniProt Q61831); assay: JNK3 AlphaScreen Assay (AID 530; active = well fitted curve in either direction with a large enough effect, not every such curve was filed as active;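 also: kinase came from lysate of stimulated human HepG2 cells; signal reports phosphorylation of biotinylated GST-cJun 1-79 at Ser73 with 10 µM ATP; % is scaled to controls: 0 for no effect and ±100 for the full control effect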); details: JNK3 lysate, c-Jun phosphorylation; series mostly up to 57.1 µM
Outline: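 Inhibitors reduce antibody binding to phosphorylated biotin-cJun, lowering AlphaScreen luminescence. Lysates from HepG2 cells pre-activated by IL-1beta plus TNF-alpha supplied JNK3; compounds were titrated.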

[7] = qHTS Assay for Lipid Storage Modulators (AID 1519; calls by dose curve; also: potency is read from the fitted curve at half-maximal effect); details: Drosophila S3 cells, BODIPY lipid droplet/cell ratio, laser cytometry, cells loaded with oleic acid; for activity change, negative = inhibition: at 57.5 µM (top of the series)
Outline: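 Cells seeded at 5,000 per well were treated with compounds over a concentration series and loaded with oleic acid (400 uM, as added). Lipid droplet fluorescence (488 nm excitation, 500-530 nm channel) was read by laser-scanning cytometry and normalized to 20 uM Triacsin C.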

[8] = target: Dual specificity protein kinase CLK4 (Homo sapiens) (UniProt Q9HAZ1); assay: qHTS Assay for Inhibitors of CDC-like Kinase 4 (Kinase-Glo Assay) (AID 1770); details: recombinant Clk4, Kinase-Glo ATP depletion luminescence; series mostly up to 66.7 µM; also: nearly all actives have a fitted effect of over 65% in size; also: potency is read from the fitted curve at half-maximal effect
Outline: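 Readout: Kinase-Glo luminescence from ATP left after a 4.5 h room-temperature reaction of 25 nM Clk4 with 100 uM RS peptide and 1 uM ATP (final). Buffer: 25 mM Tris pH 7.5, 10 mM MgCl2.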

[9] = target: Dual specificity protein kinase CLK4 (Homo sapiens) (UniProt Q9HAZ1); assay: qHTS Assay for Inhibitors of CDC-like Kinase 4 (ADP-Glo Assay) (AID 1771); details: recombinant CLK4, ADP-Glo luminescence; series mostly up to 80 µM; also: nearly all actives have a fitted effect of over 70% in size; also: potency is read from the fitted curve at half-maximal effect
Outline: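 25 nM Clk4 with 100 uM RS repeat peptide and 1 uM ATP (final) in buffer with 2 mM MgCl2, 0.5 mM EGTA, 2.5 mM DTT, 0.01% Triton X-100; 1 h at room temperature; ADP-Glo luminescence for ADP formed.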

[10] = target: Dual specificity protein kinase CLK4 (Homo sapiens) (UniProt Q9HAZ1); assay: qHTS Assay for Inhibitors of CDC-like Kinase 4 (ADP-FP Assay) (AID 1795); details: Transcreener ADP fluorescence polarization; series mostly up to 50 µM; also: nearly all actives have a fitted effect of over 60% in size; also: potency is read from the fitted curve at half-maximal effect
Outline: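 FP readout: Orange Transcreener ADP2 tracer (4 nM) plus ADP antibody, read after 30 min at room temperature. Kinase step: 6.25 nM Clk4, 100 uM RS peptide, 1 uM ATP, pH 7.5, 1 h.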

[11] = target: Ubiquitin carboxyl-terminal hydrolase 1 (Homo sapiens) (UniProt O94782); assay: Inhibitors of USP1/UAF1: Pilot qHTS (AID 504865); details: purified USP1/UAF1, Ub-rhodamine cleavage fluorescence; series mostly up to 54.9 µM;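 also: rhodamine fluorescence freed from ubiquitin-rhodamine substrate followed over time; top concentration of the series differs between compounds; % is scaled to controls: 0 for no effect and ±100 for the full control effect; nearly all actives have a fitted effect of over 35% in size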
Outline: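 1nM USP1/UAF1 + cpd, 15 min RT; start w/ Ub-Rho 150nM final; kinetic FL 480/540 nm, 6 reads q60 s. Buffer 50mM HEPES pH 7.8, 0.5mM EDTA, 1mM TCEP, 0.01% Tween-20, 0.1 mg/ml BSA.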

[12] = Primary qHTS for small molecule stabilizers of the endoplasmic reticulum resident proteome: Secreted ER Calcium Modulated Protein (SERCaMP) assay (AID 1508630); details: SH-SY5Y GLuc-SERCaMP (Gaussia luciferase released on ER calcium loss) secretion, thapsigargin, luminescence; series mostly up to 38.4 µM; also: % is scaled to controls: 0 for no effect and ±100 for the full control effect
Outline: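 GLuc-SERCaMP-expressing SH-SY5Y cells, pretreated 16 h with compound, are challenged with thapsigargin to empty ER calcium stores; after 4 h, coelenterazine is added directly to the medium and luminescence is imaged.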

[13] = target: Cytochrome P450 1A2 (Homo sapiens) (UniProt P05177); assay: p450-cyp1a2 (AID 410; calls by dose curve; also: potency is read from the fitted curve at half-maximal effect); details: recombinant CYP1A2, luciferin-ME demethylation, luminescence; series mostly up to 57 µM
Outline: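 20nM CYP1A2 with 100uM Luciferin-ME (at Km) in 100mM KPO4; compound preincubated 10 min, NADPH regeneration added, 60 min at room temperature. Luciferin quantified by luminescence after detection reagent; normalized to 57 uM furafylline.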

[14] = target: 3',5'-cyclic-AMP phosphodiesterase 4B (Homo sapiens) (UniProt Q07343); assay: qHTS Assay for Inhibitors of PDE-IV (AID 607; active = well fitted activation curve with a large enough effect in the main read-out, with a control signal flat, not every such curve was filed as active; also: % of control where 0% means no effect); details: HEK293 ACTOne CNG channel cells, membrane potential fluorescence; series mostly up to 22.9 µM
Outline: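 The readout is membrane depolarisation from a cAMP-sensing CNG channel, detected with a potential dye at ex 535/em 590. Cells were HEK293-derived (endogenous PDE-IV) at 1000 cells/well, titrated up to 22.9 uM final.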

[15] = target: Cytochrome P450 3A4 (Homo sapiens) (UniProt P08684); assay: qHTS Assay for Activators of Cytochrome P450 3A4 (AID 885); details: recombinant CYP3A4, Luciferin-PPXE luminescence, 60 min; series mostly up to 57.1 µM; also: nearly all actives have a fitted effect of over 65% in size
Outline: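 Steps: enzyme/substrate mix dispensed; compound added, 10 min RT; NADPH regeneration solution added, 60 min RT; luciferin detection buffer stops reaction; 20 min later luminescence measured.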

[16] = qHTS Assay for Identification of Small Molecule Agonists for Hypoxia Response Element Signaling Pathway (AID 914; active = well fitted activation curve with a large enough effect in the signal ratio, with a control signal flat, not every such curve was filed as active; the % refers to the signal ratio; also: potency is read from the fitted curve at half-maximal effect); details: ME-180 (cervical carcinoma) HRE-bla reporter, beta-lactamase ratio, CoCl2, 17 h; activation: stronger effect = higher value
Outline: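 HRE-bla ME-180 cells, overnight plating in Opti-MEM with 0.5% dialyzed FBS; cpd titration + EC50 CoCl2, 17 h, 37 degrees Celsius; CCF4 2.5 h RT; 460/530 nm ratio; AC50.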

[17] = NFAT Signaling Pathway (AID 444; active = well fitted curve in either direction with a large enough effect, not every such curve was filed as active); details: Jurkat NFAT-bla M1, carbachol, beta-lactamase ratio, 5 h; at 7.69 µM (top of the series) unless noted
Outline: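 Jurkat cells carrying an NFAT-driven β-lactamase reporter and co-transfected muscarinic M1 receptor were treated with compound plus carbachol (1 uM final, an EC50 level) for 5 h at 37 °C. CCF4 loading followed for 1 h at RT; 460/530 nm ratio gave %activity.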

[18] = measured here: cell count channel max response
[19] = measured here: lipid channel max response

Chain of Lysosomal acid glucosylceramidase (Homo sapiens) (P04062 whole entry, looked up): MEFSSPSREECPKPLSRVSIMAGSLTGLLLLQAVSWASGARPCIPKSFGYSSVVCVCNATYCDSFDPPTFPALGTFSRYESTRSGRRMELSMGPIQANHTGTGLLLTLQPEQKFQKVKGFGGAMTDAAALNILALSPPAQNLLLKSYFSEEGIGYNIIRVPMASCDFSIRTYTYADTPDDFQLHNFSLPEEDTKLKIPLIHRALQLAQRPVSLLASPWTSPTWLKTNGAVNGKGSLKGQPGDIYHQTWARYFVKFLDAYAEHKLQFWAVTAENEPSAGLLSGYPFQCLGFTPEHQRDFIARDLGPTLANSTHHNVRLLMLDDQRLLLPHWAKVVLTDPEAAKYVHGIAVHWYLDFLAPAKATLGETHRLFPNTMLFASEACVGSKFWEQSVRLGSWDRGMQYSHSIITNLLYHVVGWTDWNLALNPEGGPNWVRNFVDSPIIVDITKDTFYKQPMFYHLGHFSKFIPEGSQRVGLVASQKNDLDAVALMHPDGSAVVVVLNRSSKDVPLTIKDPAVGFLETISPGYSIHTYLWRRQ
Chain of Glucocorticoid receptor (Homo sapiens) (P04150 whole entry, looked up, the tested form may be a part): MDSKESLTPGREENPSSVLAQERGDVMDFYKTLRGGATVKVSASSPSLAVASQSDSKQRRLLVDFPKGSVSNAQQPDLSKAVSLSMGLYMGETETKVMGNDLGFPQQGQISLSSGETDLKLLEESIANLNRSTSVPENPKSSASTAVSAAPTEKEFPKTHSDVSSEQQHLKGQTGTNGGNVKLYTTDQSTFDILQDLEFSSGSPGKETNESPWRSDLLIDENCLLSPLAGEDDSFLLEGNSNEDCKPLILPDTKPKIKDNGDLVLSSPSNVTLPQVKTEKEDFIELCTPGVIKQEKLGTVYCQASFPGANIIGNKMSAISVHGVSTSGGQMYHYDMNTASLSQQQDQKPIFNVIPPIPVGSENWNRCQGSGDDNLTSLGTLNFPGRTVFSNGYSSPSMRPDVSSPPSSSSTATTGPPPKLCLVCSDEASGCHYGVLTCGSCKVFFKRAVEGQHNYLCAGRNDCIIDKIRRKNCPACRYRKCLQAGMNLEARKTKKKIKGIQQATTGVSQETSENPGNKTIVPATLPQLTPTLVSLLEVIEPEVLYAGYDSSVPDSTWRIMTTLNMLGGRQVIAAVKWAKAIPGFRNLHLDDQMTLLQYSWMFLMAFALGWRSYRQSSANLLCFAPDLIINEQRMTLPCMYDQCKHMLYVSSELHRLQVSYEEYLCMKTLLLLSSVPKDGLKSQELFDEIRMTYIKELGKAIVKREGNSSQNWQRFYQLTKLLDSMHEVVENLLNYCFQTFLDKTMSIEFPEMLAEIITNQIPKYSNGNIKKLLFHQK
Chain of Ubiquitin carboxyl-terminal hydrolase 1 (Homo sapiens) (O94782 whole entry, looked up): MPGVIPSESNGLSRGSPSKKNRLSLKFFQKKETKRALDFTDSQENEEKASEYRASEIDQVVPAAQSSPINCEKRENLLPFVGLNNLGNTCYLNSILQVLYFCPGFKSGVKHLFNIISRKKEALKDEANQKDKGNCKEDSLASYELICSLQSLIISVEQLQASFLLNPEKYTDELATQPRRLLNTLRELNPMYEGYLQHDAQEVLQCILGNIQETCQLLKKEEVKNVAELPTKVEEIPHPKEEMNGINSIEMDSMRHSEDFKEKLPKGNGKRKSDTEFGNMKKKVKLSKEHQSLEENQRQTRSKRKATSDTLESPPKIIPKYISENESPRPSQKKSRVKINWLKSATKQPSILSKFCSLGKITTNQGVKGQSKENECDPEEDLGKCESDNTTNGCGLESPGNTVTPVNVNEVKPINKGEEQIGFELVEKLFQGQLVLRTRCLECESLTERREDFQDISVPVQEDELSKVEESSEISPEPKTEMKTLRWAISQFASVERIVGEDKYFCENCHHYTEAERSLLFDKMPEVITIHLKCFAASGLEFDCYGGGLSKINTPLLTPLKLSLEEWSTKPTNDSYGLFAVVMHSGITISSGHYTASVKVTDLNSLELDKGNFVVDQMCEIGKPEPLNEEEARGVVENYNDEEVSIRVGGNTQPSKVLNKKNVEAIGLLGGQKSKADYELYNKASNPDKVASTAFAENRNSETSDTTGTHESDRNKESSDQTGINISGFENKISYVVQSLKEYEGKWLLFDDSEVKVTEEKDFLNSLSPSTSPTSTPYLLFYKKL
Chain of Dual specificity protein kinase CLK4 (Homo sapiens) (Q9HAZ1 whole entry, looked up): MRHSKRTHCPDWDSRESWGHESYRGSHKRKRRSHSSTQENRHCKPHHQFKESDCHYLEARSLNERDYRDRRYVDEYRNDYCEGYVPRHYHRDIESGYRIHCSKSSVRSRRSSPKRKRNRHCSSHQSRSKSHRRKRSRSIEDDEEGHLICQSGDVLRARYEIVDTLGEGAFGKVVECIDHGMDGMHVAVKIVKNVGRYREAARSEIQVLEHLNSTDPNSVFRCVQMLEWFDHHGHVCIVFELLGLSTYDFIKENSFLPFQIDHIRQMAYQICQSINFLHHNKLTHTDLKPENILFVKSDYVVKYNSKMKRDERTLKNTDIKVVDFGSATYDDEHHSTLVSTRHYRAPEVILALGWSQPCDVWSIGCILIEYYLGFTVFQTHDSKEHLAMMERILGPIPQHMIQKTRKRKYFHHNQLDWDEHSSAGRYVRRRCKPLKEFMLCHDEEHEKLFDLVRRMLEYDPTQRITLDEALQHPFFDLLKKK
Chain of 3',5'-cyclic-AMP phosphodiesterase 4B (Homo sapiens) (Q07343 whole entry, looked up): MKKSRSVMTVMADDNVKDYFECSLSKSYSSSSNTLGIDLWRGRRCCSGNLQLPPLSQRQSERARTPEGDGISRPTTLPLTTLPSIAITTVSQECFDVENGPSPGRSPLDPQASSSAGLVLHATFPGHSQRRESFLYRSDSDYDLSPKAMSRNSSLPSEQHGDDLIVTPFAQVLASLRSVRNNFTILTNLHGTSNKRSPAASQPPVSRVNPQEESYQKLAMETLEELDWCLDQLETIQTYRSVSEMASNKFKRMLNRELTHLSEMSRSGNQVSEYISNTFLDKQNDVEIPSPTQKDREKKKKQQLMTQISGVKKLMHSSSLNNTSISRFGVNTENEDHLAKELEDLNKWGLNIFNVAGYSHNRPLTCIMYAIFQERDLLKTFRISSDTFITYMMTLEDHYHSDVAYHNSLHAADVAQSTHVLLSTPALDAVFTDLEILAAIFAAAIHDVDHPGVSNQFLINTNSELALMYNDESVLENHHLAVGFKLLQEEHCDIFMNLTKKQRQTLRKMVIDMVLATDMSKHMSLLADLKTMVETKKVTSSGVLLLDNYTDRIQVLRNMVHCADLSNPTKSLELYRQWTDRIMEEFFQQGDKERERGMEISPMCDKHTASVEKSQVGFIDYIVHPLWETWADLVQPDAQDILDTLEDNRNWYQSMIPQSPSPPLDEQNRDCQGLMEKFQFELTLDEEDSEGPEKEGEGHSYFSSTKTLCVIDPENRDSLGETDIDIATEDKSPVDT
Chain of Cytochrome P450 1A2 (Homo sapiens) (P05177 whole entry, looked up): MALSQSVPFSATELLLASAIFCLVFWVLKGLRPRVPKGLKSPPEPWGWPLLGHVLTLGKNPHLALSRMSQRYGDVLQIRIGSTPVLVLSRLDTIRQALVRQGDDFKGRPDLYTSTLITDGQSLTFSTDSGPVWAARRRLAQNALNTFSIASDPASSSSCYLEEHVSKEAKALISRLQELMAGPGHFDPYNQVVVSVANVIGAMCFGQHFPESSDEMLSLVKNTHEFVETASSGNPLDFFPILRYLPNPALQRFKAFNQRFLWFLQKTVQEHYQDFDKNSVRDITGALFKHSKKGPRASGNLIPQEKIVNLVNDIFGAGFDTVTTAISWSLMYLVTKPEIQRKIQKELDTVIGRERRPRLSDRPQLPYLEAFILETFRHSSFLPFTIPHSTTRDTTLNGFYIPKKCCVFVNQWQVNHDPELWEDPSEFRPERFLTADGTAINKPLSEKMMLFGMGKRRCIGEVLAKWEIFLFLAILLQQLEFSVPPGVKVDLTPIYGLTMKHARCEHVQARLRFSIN
Chain of Cytochrome P450 3A4 (Homo sapiens) (P08684 whole entry, looked up): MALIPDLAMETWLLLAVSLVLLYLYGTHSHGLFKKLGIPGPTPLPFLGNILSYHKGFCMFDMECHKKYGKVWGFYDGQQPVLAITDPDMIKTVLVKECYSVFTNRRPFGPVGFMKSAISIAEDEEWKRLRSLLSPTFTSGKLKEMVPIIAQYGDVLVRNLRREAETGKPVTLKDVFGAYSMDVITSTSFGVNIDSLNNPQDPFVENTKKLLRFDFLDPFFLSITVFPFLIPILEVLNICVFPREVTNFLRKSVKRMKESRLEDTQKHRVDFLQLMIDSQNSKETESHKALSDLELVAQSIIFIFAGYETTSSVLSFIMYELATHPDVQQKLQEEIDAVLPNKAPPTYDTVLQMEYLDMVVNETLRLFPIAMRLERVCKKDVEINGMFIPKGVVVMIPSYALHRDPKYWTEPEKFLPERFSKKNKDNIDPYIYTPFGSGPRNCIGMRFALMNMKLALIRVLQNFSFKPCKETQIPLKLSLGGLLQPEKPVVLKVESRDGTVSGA

Cc1nc2cnc(N3CCOCC3)nc2n(C[C@H]2CCCO2)c1=O
inactive: Potency [1] > 11.4 µM | activity change, negative = inhibition [2] -13.4% | activity, negative = inhibition [3] -8.29% | Potency [4] > 9.22 µM | Potency [5] > 46 µM | outcome [6] | activity change, negative = inhibition [7] 3.62% | Potency [8] | Potency [9] | Potency [10] | Potency [11] | Potency [12]
10.2%: max response [7, 18]
13.9%: max response [7, 19]

COc1ccc(-c2nc3cnc(Nc4ccccc4)nc3n(C[C@H]3CCCO3)c2=O)cc1
-87.2%: max response [7, 19]
2.79%: max response [7, 18]
inactive: Potency [1] > 11.4 µM | activity change, negative = inhibition [2] 26.1% | Potency [4] > 9.22 µM | Potency [5] > 46 µM | outcome [6] | Potency [8] | Potency [9] | Potency [10] | Potency [11] | Potency [12]
active: Potency [7] 11.2 µM

Cn1c(=O)c(-c2cccs2)nc2cnc(N3CCNCC3)nc21
15.4%: max response [7, 18]
active: Potency [13] 10 µM | Potency [16] 3.16 µM
18.9%: max response [7, 19]
inactive: Potency [1] > 11.4 µM | Potency [4] > 9.22 µM | Potency [5] > 46 µM | outcome [6] | Potency [14] | Potency [15] | activity change, negative = inhibition [7] 4.59% | Potency [8] | Potency [9] | Potency [10] | Potency [11] | Potency [12]

c1nc(NC2CCNCC2)c2cc(-c3ccoc3)ccc2n1
inactive: activity change, negative = inhibition [2] -0.789% | activity change, negative = inhibition [17] 12.3% | activity, negative = inhibition [3] -3% | Potency [4] > 46 µM | Potency [5] > 46 µM | outcome [6] | Potency [14] | activity change, negative = inhibition [7] 0.0897% | Potency [11] | Potency [12]
11.3%: max response [7, 19]
active: Potency [13] 25.1 µM | Potency [8] 0.891 µM | Potency [9] 1 µM | Potency [10] 0.631 µM
13.4%: max response [7, 18]

Clc1ccccc1-c1ccc2ncnc(N3CCNCC3)c2c1
active: Potency [13] 2 µM | Potency [8] 15.8 µM | Potency [9] 28.2 µM
26.7%: max response [7, 18]
32.3%: max response [7, 19]
inactive: Potency [1] > 11.4 µM | activity change, negative = inhibition [2] 19.1% | activity change, negative = inhibition [17] -4.54% | activity, negative = inhibition [3] 5.5% | Potency [4] > 46 µM | Potency [5] > 46 µM | outcome [6] | Potency [14] | Potency [15] | activity change, negative = inhibition [7] 5.35% | Potency [11] | Potency [12]

COc1cccc(Cn2c(=O)cnc3cncnc32)c1
17.8%: max response [7, 19]
active: Potency [13] 15.8 µM | Potency [8] 15.8 µM | Potency [9] 28.2 µM
inactive: Potency [1] > 11.4 µM | activity change, negative = inhibition [2] 13.8% | activity change, negative = inhibition [17] -18.4% | activity, negative = inhibition [3] -2.31% | Potency [4] > 9.22 µM | Potency [5] > 46 µM | outcome [6] | Potency [15] | activity change, negative = inhibition [7] 1.18% | Potency [11] | Potency [12]
17.1%: max response [7, 18]

COc1ncc2nc(-c3cc(F)cc(F)c3)c(=O)n(C)c2n1
28.7%: max response [7, 19]
active: Potency [13] 2 µM
24.3%: max response [7, 18]
inactive: Potency [1] > 11.4 µM | activity change, negative = inhibition [2] -19.2% | activity change, negative = inhibition [17] -1.78% | activity, negative = inhibition [3] -3.71% | Potency [4] > 9.22 µM | Potency [5] > 46 µM | outcome [6] | Potency [14] | activity change, negative = inhibition [7] 5.28% | Potency [8] | Potency [9] | Potency [11] | Potency [12]

Reference: PubChem BioAssay (NCATS)
